OTUD3 inh: human OTUD3 deubiquitinase inhibition; purified OTUD3, Ub-rhodamine fluorescence, 2 h; inhibition, % at 25 µM; 47,000 compounds, 0.7% hits; AID 1645858
USP17 inh: blocks human USP17 ubiquitin-rhodamine cleavage; purified USP17, Ub-rhodamine cleavage fluorescence, 3 h; inhibition, % at 50 µM; 47,000 compounds, 6.5% hits; AID 1645855
USP30 inh: blocks human USP30 ubiquitin-rhodamine cleavage | inhibition, % at 25 µM | 47,000 compounds, 5.3% hits | Q70CQ3 | purified USP30, Ub-rhodamine cleavage fluorescence
Target sequence (Q70CQ3 whole entry, looked up): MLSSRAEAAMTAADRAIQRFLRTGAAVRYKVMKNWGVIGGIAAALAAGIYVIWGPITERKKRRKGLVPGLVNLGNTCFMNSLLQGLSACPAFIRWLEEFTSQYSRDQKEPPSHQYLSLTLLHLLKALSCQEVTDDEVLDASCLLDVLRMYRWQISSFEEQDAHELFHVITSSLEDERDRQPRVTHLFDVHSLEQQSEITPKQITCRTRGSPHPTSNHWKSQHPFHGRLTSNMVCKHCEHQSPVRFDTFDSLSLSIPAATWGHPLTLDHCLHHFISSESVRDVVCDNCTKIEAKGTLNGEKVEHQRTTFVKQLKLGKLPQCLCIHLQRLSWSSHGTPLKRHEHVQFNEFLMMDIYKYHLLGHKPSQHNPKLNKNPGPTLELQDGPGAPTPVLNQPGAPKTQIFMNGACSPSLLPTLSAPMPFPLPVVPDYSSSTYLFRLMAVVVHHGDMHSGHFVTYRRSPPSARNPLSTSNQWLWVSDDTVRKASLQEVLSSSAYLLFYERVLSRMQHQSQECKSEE
USP28 inh: human USP28 deubiquitinase inhibition. Q96RU2. purified USP28, Ub-rhodamine cleavage fluorescence, 30 min. inhibition, % at 25 µM. 47,000 compounds, 3% hits
Active calls of the source: *. Most compounds without a hit are left out; they make up all but 11% or so of the library. Cut-off read from the data, not from the text of the source: active = inhibition above about 30%; inactive = the rest.

Results for O=C(Nc1ccc(-c2cn3ccsc3n2)cc1)c1ccc(Cl)c([N+](=O)[O-])c1 ?
OTUD3 inh: 24; USP17 inh: 12; USP30 inh: 82*; USP28 inh: 32*

Results for CCc1nnc(NC(=O)Cn2ncc3c(=O)oc4ccc(C)cc4c32)s1 ?
OTUD3 inh: 3; USP17 inh: 31*; USP30 inh: 23; USP28 inh: 9

Results for CC(=O)NCCC(=O)N1CCN(c2ccc(-c3nc4c(cnn4C(C)C)[nH]3)cc2)CC1 ?
OTUD3 inh: 5; USP17 inh: -1; USP30 inh: 4; USP28 inh: 3

What do the screens show for `CCn1nc(C)c(CNC(=O)c2nc(-c3cccc4[nH]ccc34)no2)c1C`?
OTUD3 inh: -15; USP17 inh: -13; USP30 inh: -16; USP28 inh: -6

What do the screens show for `O=C(Nc1ccc(OCc2ccccc2)cc1)c1c(F)cccc1Cl`?
OTUD3 inh: 1; USP17 inh: -1; USP30 inh: 25; USP28 inh: 13

What do the screens show for `Cc1nn(Cc2ccccc2Cl)c(Cl)c1C(=O)N1CCCc2ccccc21`?
OTUD3 inh: -8; USP17 inh: -24; USP30 inh: -51; USP28 inh: -7

What do the screens show for `COc1ccc(OC)c(-c2cc(C(=O)Nc3c(C)nn(Cc4ccccc4)c3C)no2)c1`?
OTUD3 inh: 0; USP17 inh: 3; USP30 inh: -72; USP28 inh: 80*

Results for O=C(NCC(F)F)[C@H]1CN(Cc2ccccc2)C[C@@H]1C(=O)c1ccccc1 ?
OTUD3 inh: 16; USP17 inh: 13; USP30 inh: 17; USP28 inh: 22

What do the screens show for `Cc1cn2nc(N3CCC4(CC3)CC4c3nnc(-c4cccc(F)c4)o3)sc2n1` (centres undefined)?
OTUD3 inh: 18; USP17 inh: 4; USP30 inh: 24; USP28 inh: 1

How did COc1cc2[nH]c(=O)n(CCCC(=O)N3CCC(C(N)=O)(N4CCCCC4)CC3)c(=O)c2cc1OC do in these assays?
OTUD3 inh: 15; USP17 inh: -1; USP30 inh: 13; USP28 inh: 3

What do the screens show for `CSc1ccccc1C(=O)Nc1sc2c(c1C(N)=O)CCC(C)C2` (centres undefined)?
OTUD3 inh: -9; USP17 inh: 80*; USP30 inh: -1; USP28 inh: 12

How did CSc1ncccc1C(=O)OCc1ccc(Cl)c(Cl)c1 do in these assays?
OTUD3 inh: 2; USP17 inh: 45*; USP30 inh: 25; USP28 inh: 44*

What do the screens show for `COc1ccc(-n2c(SCC(=O)Nc3cc(Cl)ccc3C(=O)O)nc3ccccc3c2=O)cc1Cl`?
OTUD3 inh: 0; USP17 inh: 93*

What do the screens show for `Cc1cccnc1-n1c(C)c(C)c2c1ncn1nc(-c3ccco3)nc21`?
OTUD3 inh: 10; USP17 inh: 40*; USP30 inh: 0; USP28 inh: 3

Results for O=C(Nc1ccc2c(c1)OCCO2)Nc1nnc(CC(=O)N2CCCCC2)s1 ?
OTUD3 inh: 6; USP17 inh: -5; USP30 inh: 11; USP28 inh: 56*

How did CCOC(=O)c1[nH]c2c(c1Cc1ccccc1OC)C(=O)CC(C)(C)C2 do in these assays?
OTUD3 inh: 0; USP17 inh: 37*

Results for C/C1=C/C=C/[C@H](C)[C@H](O)[C@@H](C)[C@@H](O)[C@@H](C)[C@H](O)[C@H](C)[C@@H](O)[C@@H](C)/C=C(/C)C(=O)c2c(O)c(C)cc3c2C(=O)C=C(NC1=O)C3=O ?
OTUD3 inh: -10; USP17 inh: 51*; USP30 inh: -62; USP28 inh: -6

What do the screens show for `CC(C)Cc1nc2sc3c(SCC(N)=O)ncnc3c2c2c1CCC2`?
OTUD3 inh: 5; USP17 inh: -3

Results for COc1cccc(NC(=O)CCc2nnc3n(CCCOC(C)C)c(=O)c4ccccc4n23)c1 ?
OTUD3 inh: 37*; USP17 inh: 69*; USP30 inh: 89*; USP28 inh: 70*

Results for Cc1cc(C)n2ncc(C(=O)NC(C)CCc3ccccc3)c2n1 (centres undefined) ?
OTUD3 inh: 3; USP17 inh: -1; USP30 inh: 8; USP28 inh: 7

Results for O=C(Nc1nc2c(s1)CN(C(=O)c1ccco1)CC2)C1CCCO1 (centres undefined) ?
OTUD3 inh: -10; USP17 inh: -35; USP30 inh: -83; USP28 inh: -19

What do the screens show for `O=C(NCc1ccccc1)Nc1cccn2ncnc12`?
OTUD3 inh: 1; USP17 inh: 5; USP30 inh: 0; USP28 inh: 6

How did COc1ccccc1CNC(=O)CCCn1c(=O)c2ccccc2n(CC(=O)N2CCN(c3ccccc3)CC2)c1=O do in these assays?
OTUD3 inh: 2; USP17 inh: 57*; USP30 inh: -2; USP28 inh: -6

Results for Cc1ccc(-c2nc(Cn3cnc4ccccc4c3=O)cs2)cc1 ?
OTUD3 inh: 22; USP17 inh: 37*; USP30 inh: 58*; USP28 inh: 33*

How did CCc1nc(-c2cccc(NC(=O)c3ccccc3F)c2)no1 do in these assays?
OTUD3 inh: -2; USP17 inh: 6; USP30 inh: 3; USP28 inh: 36*

Results for O=C(Nc1ccc(Cn2cnc(-c3nc(-c4ccccc4)no3)c2)cc1)c1ccccc1F ?
OTUD3 inh: 9; USP30 inh: 32*; USP28 inh: 23

Results for Cc1cc(=O)n2c3c(c4c(cc13)c(CO)cc(=O)n4C)OC2 ?
OTUD3 inh: 6; USP17 inh: 85*; USP30 inh: 7; USP28 inh: 23

Results for O=C(CN1CC2(CCOCC2)Oc2ccc(Cl)cc2C1=O)N1CCCCC1 ?
OTUD3 inh: 8; USP17 inh: 4; USP30 inh: 11; USP28 inh: 1

How did COc1ccc(OCC(=O)N2CCC(c3nc4ccccc4cc3C(N)=O)CC2)cc1 do in these assays?
OTUD3 inh: 0; USP17 inh: -11; USP30 inh: -18; USP28 inh: -4

What do the screens show for `Cc1ccc(CNS(=O)(=O)c2cc3[nH]c4c(c3cc2C)C(=O)CCC4)cc1`?
OTUD3 inh: -12; USP17 inh: -22; USP30 inh: -29; USP28 inh: 44*

What do the screens show for `CC(NC(=O)CSc1nnc2n(-c3ccccc3)c(=O)c3ccccc3n12)c1ccccc1` (centres undefined)?
OTUD3 inh: 8; USP17 inh: 12; USP30 inh: 48*; USP28 inh: 10

What do the screens show for `COc1ccc(CCNC(=O)c2c(N)n(-c3cccc(F)c3)c3nc4ccccc4nc23)cc1`?
OTUD3 inh: -59; USP17 inh: 38*; USP30 inh: -102; USP28 inh: -26

Results for O=C(O)c1ccc(NC(=O)N2C[C@@H]3c4nccn4-c4ccccc4[C@@H]3C2)cc1 ?
OTUD3 inh: 5; USP17 inh: 9; USP30 inh: 17; USP28 inh: 7

Results for O=c1c2nnn(Cc3cccc(Cl)c3)c2ncn1Cc1nc(-c2ccc(F)cc2)no1 ?
OTUD3 inh: -3; USP17 inh: -3; USP30 inh: 6; USP28 inh: -1

Screens as filed in PubChem.
